# Screens: PubChem, National Center for Advancing Translational Sciences (NCATS)
# BAZ2B block – BAZ2B (human) inhibition | AlphaScreen BAZ2B-H3K14Ac peptide displacement | Potency, µM (doses to about 114 µM), most hits filed as inhibitors | hit rate 4.4% among 360,000 | AID 504333; note: nearly all actives have a fitted effect of over 60% in size
#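 AlphaScreen luminescence quantifies BAZ2B engagement of H3K14Ac peptide; the protein and biotinylated peptide are both at 50 nM final, buffer PBS pH 7.4 with 0.01% Tween-20, all steps at room temperature.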
# HP1b binding inh – inhibitors of HP1-beta chromodomain binding to methylated histone tails; AlphaScreen HP1-beta / biotin-H3K9me3 peptide binding; Potency, µM (doses to about 114 µM), actives largely listed as inhibitors; AID 540317; hit rate 0.56% among 390,000; note: nearly all actives have a fitted effect of over 70% in size
#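 HP1-beta protein (50 nM final) preincubated 30 min at room temperature with biotinylated H3(1-18)K9me3 peptide (50 nM) in PBS pH 7.4, 0.01% Tween-20, then compound added for 30 min. AlphaScreen streptavidin donor/nickel chelate acceptor beads (10 ug/mL final), 30 min dark, luminescence read.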
# G9a inh – inhibitors of human histone lysine methyltransferase G9a; Potency, µM (highest dose often 102 µM), most hits filed as inhibitors; hit rate 8.8% among 350,000; G9a H3K9 monomethylation, AlphaScreen, 2 h; note: nearly all actives have a fitted effect of over 75% in size
#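 G9a (20 nM) preincubated 15 min RT with compounds, then 500 nM biotinylated H3K9 peptide and 20 uM SAM added; 2 h RT reaction. Monomethyl-H3K9 product detected by AlphaScreen with anti-H3K9me1 antibody, streptavidin donor and anti-rabbit IgG acceptor beads.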
# CtBP-E1A blk – inhibitors of CtBP/E1A interaction. activity change, % (concentration not given with the values). AlphaScreen GST-E1A/His-CtBP binding, 1536-well; hits give low values. hit rate 0.49% among 340,000; in the data active = activity change below about -65%; inconclusive = mostly about -30% to -63%
#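 Protein mix (5X: 125 nM each GST-E1A, His-CtBP) was incubated with pinned compound 2 h at 37 deg C in dark, in 50 mM Tris pH 8.0 buffer with 300 mM NaCl. Glutathione donor and nickel acceptor beads followed; AlphaScreen signal read after 1 h.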
# Six1-Eya2 inh – Six1/Eya2 interaction inhibition | AlphaScreen GST-Six1/His-Eya2 binding, biochemical; hits give low values | activity change, % (no concentration beside the values) | hit rate 0.56% among 360,000; in the data active = activity change below about -65%; inconclusive = mostly about -30% to -63%
#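 Six1/Eya2 binding was read as AlphaScreen signal after compounds were pinned into GST-Six1 plus His-tagged Eya2 (5X stock 250/500 nM) in pH 8.0 Tris/NaCl/TCEP buffer, beads added, then incubated 1 h, 37 C, dark.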
# JMJD2A Tudor – inhibitors of human JMJD2A Tudor domain; O75164; AlphaScreen JMJD2A-Tudor / H3K4me3 peptide binding; Potency, µM (titrated, usually from 114 µM), usual class: inhibitors; hit rate 4.4% among 390,000; AID 504339; note: nearly all actives have a fitted effect of over 50% in size
# Hits are given with their value; i = inactive; ? = inconclusive; nt = no result given; [ ] = dose if it differs, or a comment. Sampled rows, rich in hits. Any-hit rate of the full collection: about 10%. Unless noted, calls come from the whole dose curve; as a rule, active = well fitted inhibition curve with a large enough effect; inconclusive = small, poorly fitted or top-dose-only effect; inactive = no such curve, though single readings can be large or run the other way.
SMILES,BAZ2B block,HP1b binding inh,G9a inh,CtBP-E1A blk,Six1-Eya2 inh,JMJD2A Tudor
CN(C)CCCNc1cc(N2CCN(C3CCCCC3)CC2)c2noc3c2c1C(=O)c1ccccc1-3,20µM,?,?,nt,nt,35µM
CCN(CCn1cccn1)Cc1ccccc1OCC(O)CN1CCc2ccccc2C1 (stereo not given),i,i,nt,i,i,i
Oc1ccc(-c2nc(-c3ccccc3)c(-c3ccc(Br)cc3)[nH]2)cc1,?,i,i,nt,nt,?
COCCCN1C(=O)C(=O)/C(=C(/O)c2ccc(OCC(C)C)cc2C)C1c1cccnc1 (stereo not given),i,i,?,i,i,79µM
CC1=C(C(=O)Nc2ccc(CC(=O)NCc3ccccc3C)cc2)SCCO1,?,i,i,i,i,i
CCOC(=O)C1=C(C)OC(N)=C(C#N)C1c1cc(SCC)oc1C (stereo not given),?,i,44.7µM,i,i,i
CC1=NN(C(N)=S)C(=O)C1N=Nc1cccc2ccccc12 (stereo not given),39.8µM,nt,nt,nt,nt,nt
COC(=O)c1cc(S(=O)(=O)NCc2cccs2)c[nH]1,i,i,i,nt,i,i
Cc1ccc(-c2sc(C(=O)Nc3ccc(Br)cc3)cc2CC(=O)O)cc1,i,i,i,nt,nt,i
CC(C)Oc1ccc(/C(O)=C2/C(=O)C(=O)N(CCCn3ccnc3)C2c2cccnc2)cc1 (stereo not given),i,i,39.8µM,i,i,i
CC(Nc1cccc(C(=O)NC2CC2)c1)c1nnc(-c2ccccc2)o1 (stereo not given),nt,i,nt,i,i,i
COCCCNCCOc1cc(C(C)C)ccc1C,79µM,?,?,i,i,3.2µM
COc1ccc(C2=CSC3=NNC4(CCCCC4)NN23)cc1,?,?,40µM,i,i,i
CCCOc1cccc(CN2CCCCC2c2cccnc2)c1 (stereo not given),?,i,45µM,i,i,?
Cc1cccc(-n2c3nc(=O)[nH]c(=O)c-3cc3cc([N+](=O)[O-])ccc32)c1,i,i,50µM,i,i,i
Cc1ccc(OCC(=O)OCCN2C(=O)c3ccccc3C2=O)cc1C,i,i,i,i,i,i
OCCN=c1cc(-c2ccccc2)oc2ccc(Cl)cc12,?,i,i[0.501 µM],i,i,i
O=C(Nc1ccc(N2CCCC2)c(Cl)c1)c1ccc([N+](=O)[O-])o1,18µM,?,25µM,i,i,45µM
Clc1ccc(-c2noc3ncnc(NCCCN4CCN(c5ccccc5)CC4)c23)cc1,i,i,i,nt,nt,?
CCCCCC(=O)Nc1ccc(C(=O)COC(=O)c2ccccn2)cc1,i,i,50.1µM,i,i,i
O=C(OCc1ccc([N+](=O)[O-])cc1)c1cc(S(=O)(=O)N2CCCCC2)ccc1N1CCOCC1,i,i,?,i,i,i
OCC#CCSc1nnc(-c2ccc(Br)cc2)o1,i,i,i,i,i,i
CCCN(CCC)CC(O)CN1C(=O)NC(C)(C)C1=O (stereo not given),i,i,i,i,i,i
COc1ccc(Br)cc1/C=N/n1c(-c2ccccc2)n[nH]c1=S,i,i,3.5µM,i,i,?
COc1ccc(CNC[C@@H](CCCCN(C)Cc2ccc(OC)cc2)N2C[C@H](c3ccccc3)N(CCc3ccc(Cl)c(Cl)c3)C(=O)C2=O)cc1,?,i,?,i,i,39.8µM
SMILES,BAZ2B block,HP1b binding inh,G9a inh,CtBP-E1A blk,Six1-Eya2 inh,JMJD2A Tudor
NC(=S)N/N=C/c1cccc(O)c1O,8.9µM,i,?,-93,-80,28µM
Cn1cc([C@@H]2C[C@H]3CN(Cc4cccc(Cl)c4)C(=O)[C@]34CCCN24)c2ccccc21,i,i,50.1µM,i,i,i
Cn1ccc2cc(S(=O)(=O)N3CCCC(C(=O)NCc4ccccc4)C3)ccc21 (stereo not given),i,i,i,nt,nt,i
CCOC(=O)c1cccnc1,nt,nt,i,nt,nt,nt
CC(OC(=O)CNC(=O)C12CC3CC(CC(C3)C1)C2)C(=O)Nc1ccc(S(N)(=O)=O)cc1 (stereo not given),i,i,i,i,i,i
CCOc1ccc(N(CC)C(=O)c2cc3c(s2)-c2ccc(Cl)cc2SC3)cc1,i,i,i,nt,nt,i
CCn1cc(C(=O)O)c(=O)c2cc(OC)ccc21,?,i,?,i,i,8.9µM
O=C(NC(=S)NNC(=O)c1ccccc1F)c1cccnc1,i,i,8.9µM,i,i,16µM
CCCCc1nc2sc3c(SCC(=O)NCc4ccco4)ncnc3c2c2c1CCC2,?,i,i[0.501 µM],i,i,i
O=C(CN1C(=O)/C(=C2\SC(=S)N(C3CCS(=O)(=O)C3)C2=O)c2ccccc21)Nc1ccccc1 (stereo not given),i,i,25µM,i,i,i
CCCCCCCCCCCCCCCC(=O)OC[C@H](O)[C@H]1OC[C@@H](O)[C@@H]1O,nt,nt,i[12.7 µM],nt,nt,nt
